# Measured values published in PubChem BioAssay (NCI).
# “And” between values parts separate entries of the source, which are not always exact repeats. Equal entries are not always repeated. The panel holds about 83,000 compounds, 20% with a hit somewhere; the sample as a whole holds those more often.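 Cell lines were cultured in 96-well plates, exposed to a single compound concentration, and assessed for percent growth 48 hours later.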 The source made the active and inactive calls. The calls were made as follows: active = growth percent below 10; inactive = the rest.
# Tested on: HL-60(TB) leukemia
# Assay: NCI-60 one-dose screen, 48 h (100 = growth as untreated, 0 = no growth, -100 = all killed)
# Conditions: 10 µM unless noted
row,Compound,growth
1,O=C1C(Cl)=C(NCc2ccco2)C(=O)c2ccccc21,85% (inactive)
2,O=C1C=CC(=O)N1c1ccc(N2C(=O)C=CC2=O)cc1,-50.6% (active)
3,COC(=O)[C@]12CC[C@@H](C)[C@H](C)[C@@H]1C1=CC[C@@H]3[C@@]4(C)C(c5cnco5)=C[C@@](C)(CO)C4=CC[C@@]3(C)[C@]1(C)CC2,21.9% (inactive)
4,CCCCC1CCCCN1C(=O)OCC (stereo not drawn),128% (inactive)
5,CC(=O)Oc1cc(C(=O)O)cc(OC(C)=O)c1OC(C)=O,108% (inactive) and 88.2% (inactive)
6,COc1cc(-c2csc(NC(=O)Nc3ccc(Cl)cc3)n2)cc(OC)c1OC,2.62% (active)
7,Cc1ccc2c(c1)/C(=N\N=C/c1cn(C(C)C)c3ccccc13)C(=O)N2,-33.3% (active)
8,Cc1c(C(N)=O)sc2ncn(CC(=O)NN=C3CCCCC3)c(=O)c12,123% (inactive)
9,Fc1cc2c(cc1Cl)N(c1ncnc3ccc(-c4cnc5[nH]ncc5c4)cc13)CC2,66.5% (inactive)
10,O=C1CCC(N2Cc3c(C#CCCCNC(=O)c4cc5c(o4)C(=O)c4ccccc4C5=O)cccc3C2=O)C(=O)N1 (stereo not drawn),-1.27% (active)
11,N=C(N)c1ccc(-c2ccc(-c3cc(F)cc(F)c3)o2)nc1,97.7% (inactive)
12,COc1cc(-c2cc(=O)oc3cc(O)ccc23)cc(OC)c1OC,86.3% (inactive)
13,NC(=O)CSc1oc(-c2ccccc2)nc1S(=O)(=O)c1ccc(Br)cc1,82.1% (inactive)
